Experimental data taken from PubChem BioAssay.
Where “and” joins values, the source holds several entries; their conditions need not be identical. Identical values can stand only once. Records with an inconclusive call do not appear. Calls of active or inactive are those of the source.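 Rule for the calls, unless noted: active = compounds whose cell count with miR-34 switched on is under 0.7 times the count with it off; inactive = the rest.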

Experiments:
[1] = compounds altering viability of human ES cells (AID 493140; call rule not given here;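 note: cells exposed to compounds for four days before counting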); conditions: human embryonic stem cell survival screen; stronger effect = higher value
[2] = viability loss with induced miR-34 in A549 – imaging, A549 dox-inducible miR-34, nuclei and caspase counts, primary screen (AID 1347080); conditions: A549 miR-34 inducible, Hoechst nuclei count, 48 h
[3] = target: ATP-dependent translocase ABCB1 (Homo sapiens) (UniProt P08183); assay: P-glycoprotein substrate transport blockade – cell-based (AID 377; in the data active = fluorescence slope change above about 50%); conditions: MDR1-expressing cells, fluorescent substrate accumulation slope; stronger effect = higher value; concentration not given here
[4] = P. berghei load reduction in hepatocytes – cell-based, HepG2, luciferase luminescence, HepG2 viability, primary screen (AID 624349; in the data active = parasite load remaining mostly below about 12%, no sharp cut-off; inactive = mostly above about 10%;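 note: 100% = mean of DMSO negative control wells on the same plate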); conditions: P. berghei liver stage in HepG2, luciferase luminescence, concentration not given here; parasite load remaining: stronger effect = lower value; viability: measured here: HepG2 viability without parasites
[5] = stronger effect = lower value, cell number ratio, induced over uninduced
[6] = measured here: relative caspase fold change +Dox/-Dox
[7] = measured here: total cells with miR-34 induction, stronger effect = lower value
[8] = measured here: total cells without miR-34 induction

Chain of ATP-dependent translocase ABCB1 (Homo sapiens) (P08183 whole entry, looked up): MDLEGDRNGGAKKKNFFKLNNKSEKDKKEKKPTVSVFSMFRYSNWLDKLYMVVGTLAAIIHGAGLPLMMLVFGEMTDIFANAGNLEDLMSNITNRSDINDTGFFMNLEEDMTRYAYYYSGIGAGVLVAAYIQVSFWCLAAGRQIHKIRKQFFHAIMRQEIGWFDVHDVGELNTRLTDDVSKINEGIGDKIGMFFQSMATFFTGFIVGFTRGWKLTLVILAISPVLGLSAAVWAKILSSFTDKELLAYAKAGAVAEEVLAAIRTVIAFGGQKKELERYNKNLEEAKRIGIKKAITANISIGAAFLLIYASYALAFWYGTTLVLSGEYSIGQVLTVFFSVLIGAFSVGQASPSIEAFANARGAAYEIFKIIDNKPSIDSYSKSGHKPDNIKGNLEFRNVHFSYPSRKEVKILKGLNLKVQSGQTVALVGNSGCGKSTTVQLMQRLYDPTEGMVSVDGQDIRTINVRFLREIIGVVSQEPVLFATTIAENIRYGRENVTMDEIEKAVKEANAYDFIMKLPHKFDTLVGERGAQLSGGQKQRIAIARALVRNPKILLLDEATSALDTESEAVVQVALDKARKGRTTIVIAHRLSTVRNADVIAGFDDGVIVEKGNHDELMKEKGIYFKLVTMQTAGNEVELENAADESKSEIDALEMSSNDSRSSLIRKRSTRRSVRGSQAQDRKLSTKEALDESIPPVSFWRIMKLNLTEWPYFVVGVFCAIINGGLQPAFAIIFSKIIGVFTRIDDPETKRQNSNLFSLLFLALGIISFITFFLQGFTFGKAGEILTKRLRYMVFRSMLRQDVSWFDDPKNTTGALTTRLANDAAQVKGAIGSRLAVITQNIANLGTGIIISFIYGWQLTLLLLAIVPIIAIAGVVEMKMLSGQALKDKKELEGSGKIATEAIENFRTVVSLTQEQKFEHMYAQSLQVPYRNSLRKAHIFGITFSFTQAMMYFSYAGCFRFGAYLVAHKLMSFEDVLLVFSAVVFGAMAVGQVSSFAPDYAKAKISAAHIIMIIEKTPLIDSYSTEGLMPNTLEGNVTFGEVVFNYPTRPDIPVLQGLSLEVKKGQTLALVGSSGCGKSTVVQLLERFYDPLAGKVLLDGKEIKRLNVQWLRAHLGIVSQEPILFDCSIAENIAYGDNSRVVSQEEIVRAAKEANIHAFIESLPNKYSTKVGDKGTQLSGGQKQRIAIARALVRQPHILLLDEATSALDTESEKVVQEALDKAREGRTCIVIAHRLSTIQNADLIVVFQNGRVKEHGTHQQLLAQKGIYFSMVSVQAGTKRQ

Compound | survival [1] | fold change [2, 5] | fold change [2, 6] | cell count [2, 7] | cell count [2, 8] | fluorescence slope change [3] | parasite load remaining [4] | viability [4]
CC/C=C\C/C=C\C/C=C\C/C=C\C/C=C\C/C=C\CCC(=O)O[C@H](COCCCCCCCCCCCCCCCC)COP(=O)([O-])OCC[N+](C)(C)C | 68.5 (inactive) | 1.06 (inactive) | 1.37 | 5710 | 5380 | – | – | –
CCCCCCCCCCCCCCC(F)C(=O)O (stereo not drawn) | 81.6 (inactive) | 0.989 (inactive) and 1.01 (inactive) | 1.15 and 0.824 | 6040 and 6340 | 6110 and 6280 | – | – | –
COc1c(O)cc2c(c1O)C1OC(CO)C(O)C(O)C1OC2=O (stereo not drawn) | 2.17 (inactive) | 0.91 (inactive) | 1.19 | 9380 | 10300 | 18.9% (inactive) | 89.5% (inactive) | 106%
CCCCCCCCCCCCCC(=O)N[C@H](C)[C@@H](O)c1ccccc1 | 87.5 (inactive) | 1.02 (inactive) | 1.49 and 1.71 | 5830 and 6030 | 5700 and 5920 | – | – | –
CCCCC[C@H](O)/C=C/[C@@H]1[C@@H](CC(=O)CCCCC(=O)O)[C@@H](O)C[C@H]1O | 129 (inactive) | 0.992 (inactive) and 0.934 (inactive) | 1.02 and 1.32 | 5930 and 6160 | 5980 and 6600 | – | – | –
CO[C@@H]1[C@@H](OC(N)=O)[C@@H](O)C(Oc2ccc3c(O)c(NC(=O)c4ccc(O)c(CC=C(C)C)c4)c(=O)oc3c2C)OC1(C)C (stereo partly drawn) | – | 0.855 (inactive) | 1.4 | 9430 | 11000 | 82.3% (active) | 78.5% (inactive) | 90.9%
CCCCCC(O)/C=C/C=O (stereo not drawn) | 101 (inactive) | 0.954 (inactive) | 1.27 | 5280 | 5530 | – | – | –
CCCCCCCCCCCCCCCC(=O)C1=C(O)C(CO)OC1=O (stereo not drawn) | 98.2 (inactive) | 0.877 (inactive) | 0.963 | 5220 | 5960 | – | – | –
CCCCCCCCCCCCCCC[C@@H](O)[C@@H](N)CO | 56.7 (inactive) | 0.968 (inactive) | 1.46 | 5120 | 5290 | – | – | –
O[C@@H]1[C@@H](O)C=C2CCN3Cc4cc5c(cc4[C@H]1C23)OCO5 (stereo partly drawn) | 0.583 (inactive) | 0.89 (inactive) | 1.09 | 2250 | 2530 | 10.1% (inactive) | -0.065% (active) | 101%
CCCCC[C@H](O)/C=C/[C@@H]1[C@H](C/C=C\CCCC(=O)O)[C@@H](O)C[C@H]1O | 105 (inactive) | 0.908 (inactive) and 0.973 (inactive) | 1.37 and 1.68 | 6000 and 5340 | 6610 and 5490 | – | – | –
Cn1c(-c2ccc3c(c2)OCO3)cc(=O)c2ccccc21 | 4.17 (inactive) | 0.89 (inactive) | 1.11 | 8470 | 9520 | 6.8% (inactive) | 95.4% (inactive) | 95.4%
CCCCC[C@H](O)/C=C/[C@H]1OC(O)C[C@H](O)[C@@H]1C/C=C\CCCC(=O)O (stereo partly drawn) | 96.2 (inactive) | 0.852 (inactive) | 1.59 | 5370 | 6300 | – | – | –
CCCCC[C@H](O)CC[C@H]1[C@H](O)CC(=O)[C@@H]1CCCCCCC(=O)O | 89 (inactive) | 0.898 (inactive) and 0.911 (inactive) | 0.955 and 1.31 | 5150 and 5260 | 5740 and 5770 | – | – | –
COC(=O)[C@H]1[C@H]2C[C@@H]3c4[nH]c5cc(OC)ccc5c4CCN3C[C@H]2C[C@@H](OC(=O)/C=C/c2cc(OC)c(OC)c(OC)c2)[C@@H]1OC | 9.58 (inactive) | 0.865 (inactive) | 1.32 | 7260 | 8390 | 61% (active) | 26.9% (inactive) and 41.8% (inactive) | 94.2% and 77.7%
c1ccc2c(c1)CCCc1cc(NCCN3CCOCC3)nnc1-2 | 2.75 (inactive) | 0.801 (inactive) | 2.12 | 7290 | 9100 | 77.5% (active) | 74.6% (inactive) and 80.6% (inactive) | 105% and 79%
CCCCCCCCCCCCCCCCOC[C@H](COP(=O)([O-])OCC[N+](C)(C)C)OC(=O)NC | 80.6 (inactive) | 0.941 (inactive) and 0.889 (inactive) | 1.15 and 1.06 | 5360 and 4990 | 5690 and 5620 | – | – | –
CCCCCCCCCCCCCCCCCCOC[C@H](COP(=O)([O-])OCC[N+](C)(C)C)OC(C)=O | 83.4 (inactive) | 0.968 (inactive) and 1 (inactive) | 1.1 and 0.859 | 5740 and 5730 | 5930 and 5720 | – | – | –
CCCCCC(=O)CC[C@@H]1[C@@H](C/C=C\CCCC(=O)O)[C@@H](O)C[C@H]1O | 82.4 (inactive) | 0.925 (inactive) | 1.4 | 5510 | 5950 | – | – | –
CC(=O)OCC(=O)[C@@]1(O)CC[C@H]2[C@@H]3CCC4=CC(=O)CC[C@]4(C)C3(F)C(=O)C[C@@]21C (stereo partly drawn) | – | 0.875 (inactive) | 1.05 | 6080 | 6960 | – | 49% (inactive) | 46.2%
CC1(C)S[C@@H]2[C@H](NC(=O)[C@H](N)c3ccccc3)C(=O)N2[C@H]1C(=O)OC1OC(=O)c2ccccc21 (stereo partly drawn) | 7.92 (inactive) | 0.95 (inactive) | 0.554 | 8670 | 9130 | – | 114% (inactive) | 77.4%
CCCCCCCCCCCCCCC[C@@H](O)[C@H](CO)NC(=O)CCCCCCC | 84.9 (inactive) | 0.925 (inactive) | 1.41 | 5910 | 6390 | – | – | –
c1ccc2c3c([nH]c2c1)[C@H]1C2CCC([C@@H]4CCCN[C@H]24)N1CC3 (stereo partly drawn) | – | 0.865 (inactive) | 1.3 | 7540 | 8710 | – | 89.2% (inactive) | 93.6%
CCCCCCCCCC(=O)OCC(CO)OC(=O)CCCCCCCCC (stereo not drawn) | 93.4 (inactive) | 1.02 (inactive) | 0.801 | 4940 | 4860 | – | – | –
C[C@@H]1C(=O)O[C@H]2CC34[C@H]5C[C@@H](C(C)(C)C)[C@]36[C@@H](OC(=O)[C@@H]6O)O[C@@]4(C(=O)O5)[C@]21O (stereo partly drawn) | – | 0.905 (inactive) | 1.08 | 9000 | 9940 | – | 93.7% (inactive) | 99.1%
CC(C)(C)NCC(O)COc1cccc2c1CC(O)C(O)C2 (stereo not drawn) | – | 0.89 (inactive) | 1.39 | 8980 | 10100 | – | 84.5% (inactive) | 104%
CCCCC(C)(O)C/C=C/[C@H]1[C@H](O)CC(=O)[C@@H]1CCCCCCC(=O)O (stereo partly drawn) | 92.9 (inactive) | 0.933 (inactive) and 0.881 (inactive) | 1.28 and 1.98 | 6180 and 5400 | 6620 and 6130 | – | – | –
Oc1cc(O)c2c(c1)OC(c1ccc(O)c(O)c1)C(O)C2 (stereo not drawn) | – | 0.908 (inactive) | 1.18 | 9500 | 10500 | – | 64.2% (inactive) | 97%
COc1ccc(CC(C)(N)C(=O)O)cc1OC (stereo not drawn) | 17 (inactive) | 0.962 (inactive) | 0.938 | 9190 | 9550 | – | 64.7% (inactive) | 74.8%
C[N+]1(C)CCC[C@H]1C(=O)[O-] | 11.7 (inactive) | 0.876 (inactive) | 1.44 | 8860 | 10100 | – | 174% (inactive) and 67% (inactive) | 106% and 78.6%
